From PubChem BioAssay (NCI)
This is part of a sample that, as a whole, favours compounds with a hit. Of some 83,000 tested, about 20% had one in any assay.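 Cells were grown in 96-well plates and exposed to the test compound at a single concentration for 48 hours; results are reported as percent growth, with values below 10 considered active.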 A number with no mark means an inactive call. The source made the active and inactive calls.

Columns and labels:
Experiment in all cases: NCI-60 one-dose screen, 48 h (100 = growth as untreated, 0 = no growth, -100 = all killed)
Details in all cases: 10 µM unless noted
SK-MEL-2 melanoma = tested on: SK-MEL-2 melanoma
EKVX NSCLC = tested on: EKVX NSCLC
SN12C renal = tested on: SN12C renal
UO-31 renal = tested on: UO-31 renal
TK-10 renal = tested on: TK-10 renal
ACHN renal = tested on: ACHN renal
CAKI-1 renal = tested on: CAKI-1 renal
A498 renal = tested on: A498 renal
CCRF-CEM leukemia = tested on: CCRF-CEM leukemia
MOLT-4 leukemia = tested on: MOLT-4 leukemia
SR leukemia = tested on: SR leukemia
RPMI-8226 leukemia = tested on: RPMI-8226 leukemia
OVCAR-8 ovarian = tested on: OVCAR-8 ovarian
OVCAR-5 ovarian = tested on: OVCAR-5 ovarian
OVCAR-4 ovarian = tested on: OVCAR-4 ovarian
SK-OV-3 ovarian = tested on: SK-OV-3 ovarian
IGROV1 ovarian = tested on: IGROV1 ovarian
OVCAR-3 ovarian = tested on: OVCAR-3 ovarian
HS 578T breast = tested on: HS 578T breast
NCI/ADR-RES ovarian = tested on: NCI/ADR-RES ovarian

Row | SMILES | growth (SK-MEL-2 melanoma) | growth (EKVX NSCLC) | growth (SN12C renal) | growth (UO-31 renal) | growth (TK-10 renal) | growth (ACHN renal) | growth (CAKI-1 renal) | growth (A498 renal) | growth (CCRF-CEM leukemia) | growth (MOLT-4 leukemia) | growth (SR leukemia) | growth (RPMI-8226 leukemia) | growth (OVCAR-8 ovarian) | growth (OVCAR-5 ovarian) | growth (OVCAR-4 ovarian) | growth (SK-OV-3 ovarian) | growth (IGROV1 ovarian) | growth (OVCAR-3 ovarian) | growth (HS 578T breast) | growth (NCI/ADR-RES ovarian)
1 | c1ccc(CNc2ccc3nc(CCC4CCCCC4)[nH]c3c2)cc1 | 82.8% | 75.7% | 62.8% | 37.5% | 84.2% | 87% | 66.7% | 42.7% | 59.2% | 51.2% | 80.8% | 47.9% | 72.3% | 63.4% | 47.5% | 86.8% | 53.5% | 63.9% | 80.9% | 61.8%
2 | COc1ccc2nc3cc(Cl)ccc3c(NCCN)c2c1 | 98.5% | -47.5% (active) | -60.4% (active) | -19.4% (active) | -76.2% (active) | -91.7% (active) | -96.5% (active) | 55.5% | -13.3% (active) | -40.9% (active) | -45.4% (active) | -23.6% (active) | -33.5% (active) | -61.6% (active) | -86% (active) | 69.3% | -27% (active) | -84.8% (active) | 91.7% | 19%
3 | C[C@@H](CO)[C@@H]1CC[C@]2(C(=O)N3CCN(C)CC3)CC[C@]3(C)[C@H](CC[C@@H]4[C@@]5(C)CC[C@H](O)C(C)(C)[C@@H]5CC[C@]43C)[C@@H]12 | 90.1% | 88.4% | 71.9% | 64.7% | 113% | 89.6% | 78.2% | 89% | -5.45% (active) | 39.2% | -12.4% (active) | 38.2% | 80.3% | 101% | 78.3% | 108% | 74% | 87.7% | 85.2% | 84.5%
4 | Cc1nc2sc(C(=O)Nc3ccc(Cl)cc3)c(N)c2cc1C(O)c1ccccc1 (stereo not given) | 56.6% | 44.2% | 40.6% | 47.9% | 60.3% | 33.4% | 47.5% | 13.5% | 13.4% | 17.8% | 11% | 15.5% | 49.7% | 59.6% | 64.9% | 51.3% | 53.9% | 5.14% (active) | 26.8% | 25.8%
5 | CC[C@H](C)[C@H](NC(=O)[C@H](CCCNC(=N)N)NC(=O)[C@H](Cc1c[nH]c2ccccc12)NC(=O)[C@@H](NC(=O)[C@H](CCCCN)NC(=O)[C@H](CCCCN)NC(=O)[C@@H](NC(=O)[C@@H](NC(=O)[C@@H](NC(=O)[C@H](CCCCN)NC(=O)[C@H](Cc1ccccc1)NC(=O)[C@H](CCCCN)NC(=O)[C@H](CCCCN)NC(=O)[C@H](Cc1ccccc1)NC(=O)[C@@H](NC(=O)[C@@H](N)CCCCN)[C@@H](C)CC)[C@@H](C)O)[C@@H](C)CC)[C@@H](C)CC)C(C)C)C(=O)N[C@@H](Cc1ccccc1)C(=O)NCC(=O)N[C@@H](CCCNC(=N)N)C(=O)N[C@@H](Cc1ccccc1)C(N)=O | -37.5% (active) | -71% (active) | -56.1% (active) | -68.2% (active) | -69.4% (active) | -54.7% (active) | -52.2% (active) | -40.9% (active) | 17.6% | 29% | 1.72% (active) | -18% (active) | 0.804% (active) | -46.1% (active) | -31.3% (active) | 13.9% | -25.8% (active) | -23.8% (active) | -21.3% (active) | -11.9% (active)
6 | Cc1nc2sc(C(=O)Nc3cccc(Cl)c3)c(N)c2cc1C(O)c1ccccc1 (stereo not given) | 49.9% | 44.6% | 24.4% | 45.7% | 62.4% | 30.5% | 46.4% | 8.38% (active) | 17.1% | 14.5% | 8.06% (active) | 11.3% | 19% | 41.4% | 71.6% | 40.6% | 28.7% | 6.3% (active) | 19% | 5.21% (active)
7 | COc1ccc(Nc2ncc(C(N)=O)c(NCCCNC(=O)C3CCC3)n2)cc1 | 51.8% | 96.2% | 30.9% | 2.37% (active) | 34.4% | 44.9% | 34.7% | 105% | 43.7% | 38.7% | 65.1% | 72.9% | 62.6% | 109% | 81% | 36.6% | 66.8% | 88.8% | 71.5% | 100%
8 | O=C(Nc1ccc(F)cc1)Nc1ccccc1CNc1nc(Nc2ccc(OCCN3CCCC3)cc2)ncc1Cl | 99% | 53.9% | -21.7% (active) | -81.5% (active) | 47.2% | -61.9% (active) | 31.2% | 80.4% | 6.77% (active) | 14.1% | 2.14% (active) | -4.89% (active) | 23.1% | 16.9% | -7.62% (active) | 92.8% | 56.2% | -43.1% (active) | 74.3% | 44.5%
9 | COc1ccc(C(c2cc(OC)c(OC)c(OC)c2)N2CCCC2)cc1 (stereo not given) | 55.7% | 87.8% | 108% | 75.1% | 88.3% | 103% | 77.5% | 31.2% | 71.2% | 78.1% | 23.9% | 97.4% | 95.6% | 92.6% | 101% | 77.5% | 82.9% | 66.6% | 80.4% | 69.4%
10 | O=C(CCCCCCCCC(=O)N/N=C\c1cc(Cl)ccc1O)N/N=C\c1cc(Cl)ccc1O | 18.6% | 54.7% | 28.7% | 19% | 45.7% | 9.47% (active) | 11.6% | 73.4% | 12.1% | 15.3% | 14.1% | 31.9% | 25.9% | 62% | 23% | 41.1% | 30.2% | 31.4% | 66.3% | 17.4%
11 | C/C(=N\O)C(=O)NCCCCCC(=O)Nc1ccccc1 | 110% | 98.2% | 98.5% | 90.3% | 89.6% | 109% | 91.9% | 90.2% | 101% | 101% | 104% | 106% | 96.2% | 106% | 103% | 102% | 111% | 109% | 114% | 103%
12 | CNCc1cccc2c1OCCOCCN(C)C(=O)CN(C)S(=O)(=O)c1ccc(cc1)-c1cnc(N)c(n1)C(=O)N2 | 4.91% (active) | 41.8% | 20.7% | 101% | 11.5% | -2.97% (active) | 27.2% | 70.3% | -18.4% (active) | -1.69% (active) | -16.9% (active) | 88.8% | 2.03% (active) | 33.8% | 42.4% | 8.28% (active) | 51.4% | -25.3% (active) | 63.3% | 102%
13 | CC[C@]12C=CCN3CC[C@@]4(c5ccc(OC)cc5N(C)[C@H]4[C@@](O)(C(=O)OC)[C@@H]1OC(=O)CCCN1CCOCC1)[C@@H]32 | 109% | 111% | 105% | 94.1% | 99.8% | 110% | 94.2% | 113% | 107% | 102% | 111% | 96.2% | 104% | 114% | 108% | 111% | 112% | 108% | 107% | 106%
14 | C=C(C)[C@@H]1CC[C@]2(CO)CC[C@]3(C)[C@H](CC[C@@H]4[C@@]5(C)CCC(NCCc6ccc(O)cc6)C(C)(C)[C@@H]5CC[C@]43C)[C@@H]12 (stereo not given in full) | -85% (active) | -52.1% (active) | -88.9% (active) | -96.9% (active) | -94.5% (active) | -100% (active) | -58.5% (active) | 6.99% (active) | -41.3% (active) | -43.8% (active) | -46.8% (active) | -53.5% (active) | -79.4% (active) | -72.4% (active) | -89.3% (active) | 75.8% | -85.5% (active) | -95% (active) | -54.5% (active) | -71% (active)
